Assay results reported in PubChem BioAssay AID1566 (Sanford-Burnham Center for Chemical Genomics, 2009).
Where “and” joins values, the source holds several entries; their conditions need not be identical. Equal values may be shown once. The campaign covered roughly 290,000 compounds. About 1,800 (0.62%) were called active. The sample holds actives, similar compounds and a random draw of the others, so the mix is not that of the screen. Cut-off read from the data, not from the text of the source: active = inhibition above about 50%; inactive = the rest. Some compounds were tested as several samples or in several runs, with calls that do not always agree.

test: NOD2 signaling inhibitors, cell-based, luminescence, uHTS, HEK293 (AID 1566); details: HEK293 NOD2/NF-kB luciferase reporter, at 4 µM, stronger effect = higher value

inhibition, 55.1% (active) and 4.8% (inactive):
CCOC(=O)c1nc2sc3c(c2c(=O)[nH]1)CCCC3

inhibition, inactive:
COc1ccc(CCNC(=O)Nc2cccc([N+](=O)[O-])c2)cc1OC 4.7%
Cc1nc2ccccc2c(=O)n1N -3.2%
Cc1ccccc1-n1cc(C(=O)c2cc(Cl)ccc2O)cc(C#N)c1=O 1.1%
COc1ccccc1N/N=C/c1c(CO)cnc(C)c1O -3.8%
O=C(Nc1ccc(Cl)cc1C(F)(F)F)c1ccccc1Cl 3.5%
CCOc1ccccc1NC(=O)CNC(=O)CNC(=O)Cc1ccccc1 -3.4%
COc1ccccc1C(CC(=O)Nc1ccc(Cl)cc1)c1ccc(OC(C)C)cc1 (stereo not given) 2.5%
Cc1ccc(C(=O)CSc2nnc3ccccn23)c(C)c1 -52.8%
CC(C)NC(=O)NC(=O)COC(=O)C1(C)CC1(Cl)Cl (stereo not given) -8.2%
COc1ccc(CC(NC(C)=O)C(=O)NC2CCN(C(=O)C3CCCCC3)CC2)cc1OC (stereo not given) 13.5%
O=C(O)c1ccccc1C(=O)c1ccc(Oc2ccccc2)cc1 -0.9%
Cc1cc(/C=N/Nc2nc(N)ncc2[N+](=O)[O-])c(C)n1-c1cccc(C(F)(F)F)c1 -78.1%
Cc1nc2ccc(NC(=O)c3ccc(Cl)c(S(=O)(=O)N(C)c4ccccc4)c3)cc2s1 38.6%
O=C(O)c1ccc(-n2c(/C=C/c3ccccc3)nc3ccccc3c2=O)cc1 -19.9%
Cc1ccc(S(=O)(=O)CNC(=O)c2ccccc2)cc1 1.3%
Cc1ccc(NC(=O)N(Cc2ccco2)Cc2cc3cc(C)cc(C)c3nc2Cl)cc1 -17.3%
O=[N+]([O-])c1cccc(-c2cc(C(F)(F)F)n3nc(-c4ccccc4)cc3n2)c1 26.1%
Cc1sc(NC(=O)CCC(=O)O)c(C(N)=O)c1-c1ccccc1 -3.9%
Cc1cccc(C(=O)c2cn[nH]c2-c2ccccc2O)c1 -3.8%
O=C(COc1cccc(C(F)(F)F)c1)Nc1ccc(S(=O)(=O)N2CCCC2)cc1 -5.9%
COc1cc(OC)c(OC)cc1/C=C1/Cc2ccccc2C1=O 26.6%
COc1ccc(Cn2c(=O)[nH]c3cc(C(=O)N4CCN(c5ccccn5)CC4)ccc3c2=O)cc1 3%
CCOC(=O)C1=C2c3ccc4ccccc4c3CC(C)(C)N2C(=O)C1=O 17.7%
Cc1cccc(-n2ncc3c2CCCC3NC(=O)C2CCOCC2)c1C (stereo not given) 41.8%
O=C(NCCSCc1ccc(Cl)cc1)c1cccs1 6.3%
COc1ccc(CN2CCN(Cc3ccc4cc(F)ccc4n3)CC2CCO)c(C)c1C (stereo not given) -1.2%
COc1cc(C(=O)NCc2ccncc2)cc(OC)c1OC 10.3%
Cc1cc(C2=NNC(=NCCc3ccccc3)SC2)c(C)n1CC1CCCO1 (stereo not given) -32.5%
COC(=O)COc1ccc(S(=O)(=O)N2CCCCC2)cc1[N+](=O)[O-] 4.8%
COc1ccc(-n2c(=S)[nH]c3cc(C(=O)Nc4cccc(C)c4)ccc3c2=O)cc1 -42%
Cc1cccc(-c2cc3c(N=O)c4ccccc4c-3n[nH]2)c1 -162%
C/C(=N\NC(=O)c1ccc(COc2ccccc2)cc1)c1ccncc1 -1.5%
Cc1ccc(OCC(=O)Nc2ccc(O)c(C(=O)O)c2)cc1C 1.5%
CC1(C)Cc2ccccc2C2=C(C(=O)N3CCCCCC3)C(=O)C(=O)N21 16.7%
CCCCN1C=CC(=C2N=c3cccc([N+](=O)[O-])c3=N2)C=C1 7.8%
c1ccc(-n2ncc3c(N4CCCCC4)ncnc32)cc1 -32.5%
CC(=O)CSc1nnc(Cc2ccc([N+](=O)[O-])cc2)o1 9.2%
Cc1ccc(NC(=O)c2cc(C)n(-c3cccc(C)c3)c2C)cc1 -26.4%
Cc1ccc(-n2c(C)nc3ncnc(-c4ccccc4)c32)cc1 17.9%
C=C(C)COc1ccc(-c2nc(N)nc(C)c2-c2ccc(OC)cc2)c(O)c1 20.5%
CCN(CC)S(=O)(=O)c1ccc(C)c(NC(=O)/C=C/c2cccs2)c1 -13.1%
CCCCCCCCCc1nc2sc3c(c2c(=O)n1NC(=O)c1ccccc1[N+](=O)[O-])CC(C)(C)OC3 12.2%
Nc1c(-c2n[nH]c(=S)n2-c2ccc(Cl)cc2Cl)cnn1-c1ccccc1 -0.1%
CCN(CC)CCNC(=O)c1ccc(NC(=O)Nc2cccc3ccccc23)cc1 -10.7%
Cc1cc(C)cc(-n2ncc3c2CCCC3NC(=O)C2(C(N)=O)CC2)c1 (stereo not given) 7.2%
Cc1ccc(C)c(-n2c(-c3ccc4c(c3)OCO4)n[nH]c2=S)c1 13.9%
O=C(CN1C(=O)NC2(CCCC2)C1=O)N1CCN(S(=O)(=O)c2ccccc2Br)CC1 3.9%
O=C(Nc1ccc(N2CCCCCC2)cc1)c1ccccc1Cl -104%
COc1cccc(C2CC(=O)NC(SC)=C2C#N)c1 (stereo not given) 27.4%
COc1ccc(CC(=O)Nc2ccc3c(c2)CCC3)cc1 13.2%
CC(CCc1ccco1)N(C)S(=O)(=O)c1csc(C(N)=O)c1 (stereo not given) 15%
COc1ccc(C(=O)Nc2cc(OC)c(Cl)cc2OC)cc1 4.7%
O=C(NCc1ccccc1Cl)C1CCCN(c2ncnc3c2nc2n3CCCCC2)C1 (stereo not given) 18.9%
CC1(C)CC(=O)C=C(C(=O)N2CCCC(C(=O)c3cccc(C(F)(F)F)c3)C2)O1 (stereo not given) 15.7%
O=C(CN(Cc1cccs1)C(=O)CNS(=O)(=O)c1ccccc1)NC1CCCC1 9.3%
Oc1ccc(N=Nc2c(O)ccc3ccccc23)cc1 17%
Cc1sc2ncnc(NCC(O)c3ccccc3)c2c1C (stereo not given) 40.2%
CC(=O)Nc1ccc(/C(C)=N/NC(=O)c2ccc(CN3CCOCC3)cc2)cc1 6.9%

inhibition, active:
COCCn1c(C)cc(C(=O)COC(=O)c2ccccc2Br)c1C 68.7%
O=C(Nc1cccc(S(=O)(=O)Nc2ccc(Cl)cc2)c1)c1ccc2c(c1)OCCO2 55.7%
Cc1ccc(-n2c(-c3ccccc3)c[n+]3c2CCc2ccccc2-3)c(C)c1 56.2%
Cc1ccc2[nH]c(=O)c3cc(C(=O)N(C)C4CCCCC4)sc3c2c1 56.8%
O=[N+]([O-])c1ccc(Sc2cccc[n+]2[O-])c2nonc12 93%
Cc1nn(-c2ccc(NC(=O)c3ccncc3)cc2)c(C)c1Cl 50%
Cc1cc(C2=NNC(=NC3CC3)SC2)c(C)n1-c1ccccc1F 88.9%
C(C#CCCCCCCCCC[n+]1ccccc1)#CCCCCCCCCC[n+]1ccccc1 68%
CCN(CC)S(=O)(=O)c1cc(NC(=O)C(CC(C)C)NC(N)=O)ccc1C (stereo not given) 57.5%
COc1ccc(-n2ncc3c(N4CCCCC4)ncnc32)cc1 67.7%
Cc1ccc(C#N)c(SCc2nnc(-c3ccc(Cl)cc3)o2)n1 67.8%
